Results filed as inconclusive are left out. Unmarked numbers belong to inactive results. The call rests on the fitted dose curve; in most records, active means well fitted inhibition curve with a large enough effect in the repeat runs; inconclusive means weak or mixed curves, or effect the other way; inactive means no such curve, though single readings can be large or run the other way.
Test: qHTS assay to identify small molecule antagonists of the retinoic acid receptor (RAR) signaling pathway (AID 1159552; further: nearly all actives have a fitted effect of over 50% in size)
Conditions: C3RL4 RARE luciferase reporter, retinol-stimulated, 6 h; series mostly up to 92.4 µM; activity, negative = inhibition: at the top concentration
Text: National Center for Advancing Translational Sciences [NCATS]
NIH Chemical Genomics Center [NCGC]
U.S. Environmental Protection Agency [EPA]
National Institutes of Environmental Health Sciences [NIEHS]
National Toxicology Program [NTP]
U.S. Food and Drug Administration [FDA]
All-trans Retinoic acid (atRA) is the potent natural metabolite of retinol and plays an important role in normal embryonic development and maintenance of cellular phenotype in adult animals. atRA is the activating ligand for the retinoic acid receptors (RARs) which form heterodimers with retinoid X receptors (RXRs) on the retinoic acid response element (RARE). Through activation of the RAR/RXRs nuclear receptors, atRA regulates the transcription of a large number of protein-coding genes and regulatory RNAs. Intracellular levels of atRA are controlled by the retinol signaling pathway (RSP) that regulates the biosynthesis and catabolism of atRA to maintain physiological levels. Chemicals that interfere with the RSP can cause abnormal intracellular levels of atRA and therefore are potential developmental toxicants. To assess compounds for the potential adverse effect on embryonic development through interfering with retinol signaling, a cell-based RARE luciferase reporter gene assay was used. C3RL4 cell line (OARSA/CFSAN/FDA, Laurel, MD) was used to screen Tox21 10K compound library for identifying inhibitors of the RSP.
Tox21 Assay Protocol Summary:
C3RL4 cells were seeded at 1,000/well in 4 uL of assay medium into white solid 1,536-well tissue culture plates (Greiner Bio-One North America Inc. Monroe, NC) using a Multidrop Combi (Thermo Scientific, Waltham, MA) dispenser. After incubation at 37 C and 5% CO2 for an overnight, 23 nL of compounds dissolved in DMSO, positive control or DMSO only were transferred by a Pintool station (Kalypsys, San Diego, CA). One ul of 1 uM (final concentration) of Retinol was added right after the compound addition by using a Flying Reagent Dispenser (FRD) (Aurora Discovery, San Diego, CA). After 6 hr incubation at 37 C and 5% CO2, 5 uL of Amplite Luciferase reagent (AAT Bioquest Inc. Sunnyvale, CA) was added to each assay plate using an FRD. Luminescence was quantified on a ViewLux plate reader (PerkinElmer, Waltham, MA) after 30 min incubation at room temperature.
On the % scale 0 is the no-effect control and ±100 the full control effect.

SMILES | activity, negative = inhibition
O=C(O)/C=C(\CC(=O)O)C(=O)O | -7.49% [at 42.5 µM]
O=S(=O)(O)c1cc(I)c(O)c2ncccc12 | -6.92% [at 42.5 µM]
N#Cc1ccccc1C#N | -8.24%
CCN1CCN(C(=O)N[C@@H](C(=O)N[C@@H]2C(=O)N3[C@@H]2SC(C)(C)[C@H]3C(=O)O)c2ccccc2)C(=O)C1=O | -1.97% [at 42.5 µM]
COC(=O)c1ccc(NC(C)=O)cc1OC | 5.7% [at 42.5 µM]
COc1cc(NS(=O)(=O)c2ccc(N)cc2)ncn1 | 5.08% [at 42.5 µM]
COC(=O)c1ccccc1Cl | 2.71%
CCCCNCC | 37.4%
CCCOc1ccc(C(=O)OCCN(CC)CC)cc1N | 16.9% [at 42.5 µM]
Cc1cc(N)no1 | 6.67%
COCc1nnc(-c2ccc[n+]([O-])c2)n1-c1c(Cl)c(Cl)cc2[nH]c(=O)c(=O)[nH]c12 | 9.23%
CN(C)CCCN(C)C | 0.227% [at 8.39 µM]
CC(C)C(C)C | 5.99%
C=CCCCCCCCCCCCCCC | -7.34% [at 19 µM]
CC(C)OC(=O)C(C(=O)OC(C)C)=C1SC=CS1 | -18% [at 42.5 µM]
CCN(CC)CC(=O)Oc1ccc(NC(C)=O)cc1 | -5.14% [at 42.5 µM]
C/C=C(\C)C=O | -1.53%
Cc1ccc(S(=O)(=O)NC(=O)NN2CC3CCCC3C2)cc1 (stereo not given) | 42.3% [at 42.5 µM]
O=Cc1ccccc1S(=O)(=O)O | -2.8%
NC[C@H]1O[C@H](O[C@H]2[C@H](O)[C@@H](O[C@H]3O[C@H](CO)[C@@H](O)[C@H](N)[C@H]3O)[C@H](N)C[C@@H]2N)[C@H](N)[C@@H](O)[C@@H]1O | -0.0699% [at 19 µM]

SMILES | activity, negative = inhibition
CC12CCCC=C1C(=O)OC2=O (stereo not given) | -3.4%
CCO[Si](CC(C)C)(OCC)OCC | -0.604%
CCCC(=O)CC | 24.1%
CSC(=O)c1cccc2nnsc12 | 0.0352%
CCO/C=C1\N=C(c2ccccc2)OC1=O | 11.4%
Clc1cc(Cl)c(Cl)c(Cl)c1Cl | -0.289%
O=C(CCBr)N1CCN(C(=O)CCBr)CC1 | 0.241% [at 42.5 µM]
CCOC(=O)CC(C(C)=O)C(C)=O | 6.79%
COc1ccc(Cl)cc1C | -23.9%
CCC(C)SSC(C)CC (stereo not given) | 1.16%
O=c1c(O)c(O)c1=O | -2.26%
Cc1ccc(N)nc1 | 6.64%
NC(=O)CC[C@@H](N)C(=O)O | 3.21% [at 42.5 µM]
NS(=O)(=O)c1cc2c(cc1C(F)(F)F)NCNS2(=O)=O | -0.173% [at 42.5 µM]
C=CCOC(=O)CCCCCCCC | -0.799%
CC(=O)c1ccc(O)c(C(N)=O)c1 | -2.02% [at 42.5 µM]
CC(C)(C)C(=O)NCCCC(=O)O | -1.79% [at 42.5 µM]
CCN(CC)CC | 87.5%
CNCCc1ccccn1 | 12.8% [at 42.5 µM]
CC(C)(O)CCCC1=CCC(C=O)CC1 (stereo not given) | 45.1%

From PubChem BioAssay (Tox21)
